Assay [1] relates to DLD1. The assay is described as follows: cell viability (CellTiter-Glo) relative to plate median (fraction of plate median); higher = more viable cells. As to conditions: 5 µM; treatment time 24 h; reporter: 7TFP. In outline: (§1)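 Colorectal cancer cell lines stably carrying lentiviral TCF/Wnt firefly luciferase reporters (7TFP or TCF4/Wnt) were plated in 384-well plates and, 24 h later, given library compounds at a final 5 µM for 24 h. Firefly luciferase or CellTiterGlo luminescence was read on parallel plates with a Tecan F500 reader. Each well's signal was normalised to the plate median in webcellHTS2 (additive, without log transformation). Values are the mean of two independent replicates.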
(In ATP-based viability assays light output follows the ATP content of the culture.)

Assay [2] concerns HCT116. Described as above. The following applies: 5 µM; treatment time 24 h; reporter: TCF4/Wnt. The method, boiled down: as §1
In assay [3] the test system is SW480. Described as above. The following applies: 5 µM; treatment time 24 h; reporter: 7TFP. The method, boiled down: as §1
Assay [4] relates to DLD1. The experiment in a line: TCF/Wnt firefly luciferase reporter signal relative to plate median (fraction of plate median); higher = higher Wnt reporter signal. The following applies: 5 µM; treatment time 24 h; reporter: 7TFP. The method, boiled down: as §1
Background: A reporter such as luciferase makes a cellular process visible.

Assay [5] has as its system SW480. Described as above. As to conditions: 5 µM; treatment time 24 h; reporter: 7TFP. The method, boiled down:
as §1

± gives the standard deviation of the averaged measurements.

The source of these data is the supplement of paper PMC6522484.

On to `COc1ccc(-c2cc(=O)c3c(OC(C)=O)cc(OC(C)=O)cc3o2)cc1`, for which the results for the cell viability in assay [1], in assay [2] and in assay [3] were 1.04 ± 0.064, 1.07 ± 0.13 and 1.17 ± 0.057, respectively. Besides, the “TCF/Wnt firefly luciferase reporter signal” value in assay [4] came out at 1.09; in assay [5] it was 1.21 ± 0.092.

For the compound `CC(=O)O[C@@](C)(CCC=C(C)C)C1CC=C(C)CC1` (stereo not given in full), the cell viability in assay [1] is 0.974 ± 0.066; in assay [2] it was 1.02 ± 0.021; in assay [3], 0.993 ± 0.067. The “TCF/Wnt firefly luciferase reporter signal” value was 0.9845 ± 0.0021 in assay [4] and 1.08 ± 0.028 in assay [5].

Take `O=C(OOC(=O)c1ccccc1)c1ccccc1`: the cell viability in assay [1] is 1.015 ± 0.0071; in assay [2], 1.12 ± 0.16; in assay [3] it was 0.998 ± 0.031. Further, the figures for the “TCF/Wnt firefly luciferase reporter signal” value in assay [4] and in assay [5] were 0.96 ± 0.071 and 1.03 ± 0.053, respectively.

For the compound `CO/N=C(\C(=O)N[C@@H]1C(=O)N2C(C(=O)O)=C(COC(C)=O)CS[C@H]12)c1csc(N)n1`, the cell viability in assay [1] is 1.03 ± 0.035; in assay [2], 1.07; in assay [3] it was 0.969 ± 0.031. For the same compound, the results for the “TCF/Wnt firefly luciferase reporter signal” value in assay [4] and in assay [5] were 1.01 ± 0.11 and 0.856 ± 0.074, respectively.

Regarding `O=C(O)c1cc(=O)c2ccccc2[nH]1`, the cell viability is 1.01 ± 0.021 in assay [1], 0.968 ± 0.16 in assay [2] and 0.9555 ± 0.0064 in assay [3]. Further, the “TCF/Wnt firefly luciferase reporter signal” value in assay [4] is 0.8765 ± 0.0078; in assay [5], 0.986 ± 0.048.

With `Cc1cnc(NC(=O)C2=C(O)c3ccccc3S(=O)(=O)N2C)s1`, the cell viability in assay [1] turned out to be 1.01 ± 0.04; in assay [2], 1.05 ± 0.078; in assay [3], 0.995 ± 0.079. The “TCF/Wnt firefly luciferase reporter signal” value in assay [4] amounted to 1.02 ± 0.031; in assay [5] it was 1.03 ± 0.044.

Turning to `Cc1cc(O)cc(O)c1C(=O)O`, the cell viability in assay [1] came out at 1.03 ± 0.035; in assay [2], 1.07 ± 0.1; in assay [3], 1.03 ± 0.014. In addition, the “TCF/Wnt firefly luciferase reporter signal” value in assay [4] was determined as 1 ± 0.05; in assay [5], 0.925 ± 0.039.

With `CO[C@H]1C[C@H](O[C@H]2[C@H](C)[C@@H](O[C@@H]3O[C@H](C)C[C@H](N(C)C)[C@H]3OC(C)=O)[C@@H](C)C[C@@]3(CO3)C(=O)[C@H](C)[C@@H](OC(C)=O)[C@@H](C)[C@@H](C)OC(=O)[C@@H]2C)O[C@@H](C)[C@@H]1OC(C)=O`, the cell viability in assay [1] was 1.06; in assay [2], 1.01 ± 0.19; in assay [3], 0.956 ± 0.03. Also, the entries for the “TCF/Wnt firefly luciferase reporter signal” value in assay [4] and in assay [5] were 1.03 ± 0.11 and 0.945 ± 0.12, respectively.

Consider `CNC[C@H](O)c1cccc(O)c1`, for which the cell viability in assay [1] amounted to 1.02 ± 0.033; in assay [2], 1.09 ± 0.064; in assay [3], 0.955 ± 0.062. Also, the “TCF/Wnt firefly luciferase reporter signal” value came out at 1.02 ± 0.13 in assay [4] and 1.075 ± 0.0071 in assay [5].

Take `Cn1c(=O)c2nc(C3CCCC3)[nH]c2n(C)c1=O`: the cell viability amounted to 1.07 ± 0.064 in assay [1], 1.05 ± 0.1 in assay [2] and 1.02 ± 0.047 in assay [3]. Moreover, the “TCF/Wnt firefly luciferase reporter signal” value turned out to be 1.01 ± 0.17 in assay [4] and 0.968 ± 0.039 in assay [5].

In the case of `Oc1ccc([C@H]2Oc3cc(O)cc(O)c3C[C@H]2O)cc1`, the cell viability turned out to be 1.045 ± 0.0071 in assay [1], 1.01 ± 0.14 in assay [2] and 0.974 ± 0.021 in assay [3]. For the same compound, the “TCF/Wnt firefly luciferase reporter signal” value in assay [4] stood at 1.01 ± 0.12; in assay [5], 1.01 ± 0.07.

In the case of `COc1cc(C2Oc3cc([C@H]4Oc5cc(O)cc(O)c5C(=O)[C@@H]4O)ccc3OC2CO)ccc1O` (stereo not given in full), the cell viability in assay [1] worked out at 1.09 ± 0.042; in assay [2] it was 1.12 ± 0.16; in assay [3], 1.02 ± 0.014. In addition, the “TCF/Wnt firefly luciferase reporter signal” value is 0.993 ± 0.081 in assay [4] and 0.967 ± 0.2 in assay [5].

Consider `CCN(CC)CCNC(=O)COc1ccc(OC)cc1`, for which the cell viability in assay [1] came to 0.875 ± 0.03; in assay [2], 0.928 ± 0.035; in assay [3], 0.973 ± 0.038. The “TCF/Wnt firefly luciferase reporter signal” value in assay [4] turned out to be 1.09 ± 0.064; in assay [5], 1.02 ± 0.029.

Consider `CC1CCc2cc(F)cc3c(=O)c(C(=O)O)cn1c23` (stereo not given), for which the cell viability in assay [1] turned out to be 1.05 ± 0.071; in assay [2] it was 1.05 ± 0.15; in assay [3], 0.972 ± 0.013. Besides, the “TCF/Wnt firefly luciferase reporter signal” value in assay [4] amounted to 0.953 ± 0.039; in assay [5], 1.07 ± 0.014.

Regarding `NC(C(=O)O)C(O)C(=O)O` (stereo not drawn) [d,l-threo-3-HYDROXYASPARTIC ACID], the cell viability was found to be 0.923 ± 0.036 in assay [1], 1.09 ± 0.11 in assay [2] and 0.949 ± 0.044 in assay [3]. Besides, the “TCF/Wnt firefly luciferase reporter signal” value came out at 1.14 ± 0.27 in assay [4] and 1.15 ± 0.064 in assay [5].

With `Cc1cc(=O)n(-c2ccccc2)n1C`, the cell viability in assay [1] amounted to 1.03 ± 0.081; in assay [2], 0.94 ± 0.026; in assay [3] it was 1.01 ± 0.034. Moreover, the entries for the “TCF/Wnt firefly luciferase reporter signal” value in assay [4] and in assay [5] were 1.11 ± 0.2 and 1.075 ± 0.0071, respectively.

For the compound `C[C@H]1O[C@H](O[C@H]2[C@H](O)[C@@H](O)[C@@H](O[C@H]3[C@H](O)[C@@H](O)C(O)O[C@@H]3CO)O[C@@H]2CO)[C@H](O)[C@@H](O)[C@@H]1N[C@H]1C=C(CO)[C@@H](O)[C@H](O)[C@H]1O` (stereo not given in full), the values for the cell viability in assay [1], in assay [2] and in assay [3] were 1.01 ± 0.034, 0.96 ± 0.057 and 0.988 ± 0.012, respectively. Also, the “TCF/Wnt firefly luciferase reporter signal” value in assay [4] stood at 1.06; in assay [5] it was 1.02 ± 0.014.

Turning to `CC(C)=CCc1c2c(c(O)c3c(=O)c(O)c(-c4ccccc4)oc13)C=CC(C)(C)O2`, the cell viability in assay [1] stood at 1.03 ± 0.052; in assay [2], 0.998 ± 0.088; in assay [3], 1.025 ± 0.0071. The “TCF/Wnt firefly luciferase reporter signal” value in assay [4] was determined as 0.935 ± 0.0099; in assay [5], 0.974 ± 0.011.

Regarding `COc1ccc(C=CC(=O)O)cc1OC`, the cell viability came to 0.993 ± 0.0099 in assay [1], 1.06 ± 0.085 in assay [2] and 1.02 ± 0.053 in assay [3]. The “TCF/Wnt firefly luciferase reporter signal” value stood at 1.12 ± 0.042 in assay [4] and 0.987 ± 0.033 in assay [5].

As for `C[C@]12CCC(=O)C=C1CC[C@@H]1[C@@H]2[C@@H](O)C[C@@]2(C)[C@H]1CC[C@]2(O)C(=O)CO`, the results for the cell viability in assay [1], in assay [2] and in assay [3] were 1.06 ± 0.071, 1.05 ± 0.057 and 1.04 ± 0.028, respectively. Besides, the “TCF/Wnt firefly luciferase reporter signal” value in assay [4] turned out to be 0.951 ± 0.11; in assay [5], 0.935 ± 0.04.

In the case of `CC1=C(CCC(=O)O)c2cc3nc(cc4[nH]c(cc5[nH]c(cc1n2)c(C)c5C(C)O)c(C)c4C(C)O)C(C)=C3CCC(=O)O` (stereo not given), the cell viability in assay [1] amounted to 1.01 ± 0.015; in assay [2] it was 0.909 ± 0.11; in assay [3], 0.964 ± 0.0099. Also, the “TCF/Wnt firefly luciferase reporter signal” value worked out at 1.01 ± 0.13 in assay [4] and 1.02 ± 0.16 in assay [5].

Turning to `CC(C)c1c(O)ccc2c1CC[C@H]1C(C)(C)CCC[C@]21C`, the figures for the cell viability in assay [1], in assay [2] and in assay [3] were 1.16 ± 0.12, 1 ± 0.13 and 1.03 ± 0.076, respectively. The “TCF/Wnt firefly luciferase reporter signal” value was determined as 0.855 ± 0.11 in assay [4] and 0.996 ± 0.035 in assay [5].

As for `CC/C(=C(\c1ccccc1)c1ccc(OCCN(C)C)cc1)c1ccccc1`, the cell viability came out at 1.08 ± 0.05 in assay [1], 1.04 ± 0.064 in assay [2] and 1.05 ± 0.021 in assay [3]. Further, the figures for the “TCF/Wnt firefly luciferase reporter signal” value in assay [4] and in assay [5] were 0.872 ± 0.15 and 0.859 ± 0.14, respectively.

For `CNS(=O)(=O)c1ccc(NC(=O)c2ccccc2C(=O)O)cc1`, the cell viability in assay [1] came to 1.03 ± 0.098; in assay [2], 1.04 ± 0.042; in assay [3], 1.04 ± 0.072. The “TCF/Wnt firefly luciferase reporter signal” value is 0.967 ± 0.013 in assay [4] and 1.085 ± 0.0071 in assay [5].

For `CCC(=O)O[C@H]1[C@H](O[C@@H]2[C@@H](C)[C@H](O[C@H]3C[C@@](C)(OC)[C@@H](O)[C@H](C)O3)[C@@H](C)C(=O)O[C@H](CC)[C@@](C)(O)[C@H](O)[C@@H](C)C(=O)[C@H](C)C[C@@]2(C)O)O[C@H](C)C[C@@H]1N(C)C`, the cell viability is 0.989 ± 0.058 in assay [1], 0.93 ± 0.011 in assay [2] and 1.01 ± 0.016 in assay [3]. The “TCF/Wnt firefly luciferase reporter signal” value in assay [4] worked out at 0.9955 ± 0.0064; in assay [5], 1.11 ± 0.014.

Consider `C=C1C(=O)O[C@@H]2C[C@@]3(C)CCC[C@H](C)C3=C[C@H]12`, for which the values for the cell viability in assay [1], in assay [2] and in assay [3] were 1.01 ± 0.02, 0.875 ± 0.027 and 0.96 ± 0.0057, respectively. The “TCF/Wnt firefly luciferase reporter signal” value was 0.985 ± 0.0057 in assay [4] and 1.03 ± 0.067 in assay [5].

Turning to `COc1c(O)cc2c(-c3ccccc3)cc(=O)oc2c1OC`, the cell viability in assay [1] amounted to 0.989 ± 0.016; in assay [2] it was 1.03 ± 0.028; in assay [3], 0.977 ± 0.061. Besides, the “TCF/Wnt firefly luciferase reporter signal” value in assay [4] was 1.03; in assay [5], 0.977 ± 0.033.

Take `N[C@@H](Cc1ccc(O)c(O)c1)C(=O)O`: the cell viability in assay [1] came to 1.075 ± 0.0071; in assay [2], 1.03 ± 0.064; in assay [3] it was 0.99 ± 0.071. The “TCF/Wnt firefly luciferase reporter signal” value in assay [4] was determined as 1.01 ± 0.04; in assay [5], 1.09 ± 0.042.
